Laboratory results reported in PubChem BioAssay (NCATS).
Where “and” joins values, the source holds several entries; their conditions need not be identical. Equal entries are not always repeated. Results filed as inconclusive are left out. Calls of active or inactive are those of the source. Unless noted, calls follow the shape of the dose curve; as a rule, active = well fitted curve in the direction sought with a large enough effect; inconclusive = small, poorly fitted or top-dose-only effect, or another doubt; inactive = no such curve, though single readings can be large; an effect the other way counts as inactive or inconclusive.

Tests used:
[1] = molecular target: Voltage-gated inwardly rectifying potassium channel KCNH2 (Homo sapiens) (UniProt Q12809); experiment: qHTS Assay for Small Molecule Inhibitors of the Human hERG Channel Activity (AID 588834);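 also: lower thallium flux fluorescence means stronger hERG block; nearly all actives have a fitted effect of over 50% in size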; also: potency is read from the fitted curve at half-maximal effect
Procedure, shortened: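 Thallium serves as surrogate for K+ influx through BacMam-delivered hERG in U2OS cells. Compounds are added for about 10 minutes after dye loading; stimulation buffer then starts flux, monitored kinetically on FDSS.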

[2] = molecular target: Luciferin 4-monooxygenase (Photinus pyralis) (UniProt P08659); experiment: Biochemical firefly luciferase enzyme assay for NPC (AID 624030);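 also: purified P. pyralis luciferase at 10 nM with luciferin and ATP substrate; series mostly up to about 59 µM; 0% = DMSO and -100% = full luciferase inhibition by PTC124 control; nearly all actives have a fitted effect of over 70% in size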
Procedure, shortened: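 Counter-screen for direct inhibition of the luciferase enzyme by approved-drug library compounds, run at 10 nM enzyme in 50 mM Tris acetate (final). Luminescence was read within 5 min of enzyme-buffer addition and normalized to PTC124 versus DMSO (0%).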

[3] = S16 Schwann cell PMP22 intronic element firefly luciferase assay (AID 624032); also: nearly all actives have a fitted effect of over 30% in size; also: potency is read from the fitted curve at half-maximal effect
Procedure, shortened: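 Rat S16 Schwann cells stably carrying a PMP22 intronic element-driven Fluc reporter were seeded overnight, then exposed to compounds for 24 h at 37 °C. Luminescence was normalized to PTC124 (positive control) and DMSO (0% activity).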

[4] = molecular target: Thyroid hormone receptor beta (Homo sapiens) (UniProt P10828); experiment: qHTS assay for small molecule agonists of thyroid hormone receptor beta signaling (AID 588545; calls by dose curve;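 also: 0% = DMSO only and 100% = 10 nM T3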)
Procedure, shortened: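 Beta-lactamase reporter activity under TR response element control is measured in HEK 293 cells after 18 hrs compound exposure. Signal is ratiometric CCF4 fluorescence, 460/530 nm.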

[5] = qHTS assay for small molecule antagonists of retinoid X receptor alpha signaling (AID 588546; active = well fitted inhibition curve with a large enough effect in the signal ratio, with a control signal flat, not every such curve was filed as active; the % refers to the signal ratio;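 also: cells stimulated with 9-cis-retinoic acid as agonist; % is scaled to controls: 0 for no effect and ±100 for the full control effect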); conditions: HEK293T RXRa-UAS-bla, beta-lactamase ratio, antagonist mode; measured here: W530 green channel, cytotoxicity proxy
Procedure, shortened: (§1)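 Beta-lactamase reporter inhibition, read as CCF4 fluorescence ratio (ex 405, em 460/530 nm) after 2 h at RT. HEK293T UAS-bla cells, 2500/well, were stimulated with 9-cis-RA at 500 or 100 nM final alongside test compound for 18 h at 37 C.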

[6] = molecular target: Retinoic acid receptor RXR-alpha (Homo sapiens) (UniProt P19793); experiment: as above; conditions: HEK293T RXRa-UAS-bla, beta-lactamase ratio, antagonist mode
Procedure, shortened: as §1

[7] = molecular target: Thyroid hormone receptor beta (Homo sapiens) (UniProt P10828); experiment: qHTS assay for small molecule antagonists of thyroid hormone receptor beta signaling (AID 588547; active = well fitted inhibition curve with a large enough effect in the signal ratio, with a control signal flat, not every such curve was filed as active; the % refers to the signal ratio;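 also: cells stimulated with 0.4 nM T3 agonist during compound exposure; series mostly up to about 77 µM; % is scaled to controls: 0 for no effect and ±100 for the full control effect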); conditions: TR-UAS-bla HEK293, beta-lactamase ratio, antagonist mode, 18 h
Procedure, shortened: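 TR-UAS-bla GripTite HEK293 cells in 2% charcoal/dextran FBS medium were preincubated 4 h at 37 C, given compound (0.59 nM to 92 uM) plus 0.4 nM T3 (final) for 18 h, then CCF4 for 2 h at RT; Hill fit gave IC50.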

[8] = qHTS assay for small molecule agonists of the antioxidant response element (ARE) signaling pathway (AID 651741; active = well fitted activation curve with a large enough effect in the signal ratio; the % refers to the signal ratio; also: potency is read from the fitted curve at half-maximal effect; as to activation: % of control where 0% means no effect)
Procedure, shortened: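 Reporter: beta-lactamase under ARE, stably in HepG2. Exposure: 16 h, 37 C, compounds delivered in DMSO by pin tool after 5 h cell preincubation. Readout: FRET substrate fluorescence after 2 h at RT.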

[9] = qHTS assay for small molecule activators of the p53 signaling pathway (AID 651743; active = well fitted activation curve with a large enough effect in the signal ratio, not every such curve was filed as active; the % refers to the signal ratio; also: series mostly up to about 92 µM; % of control where 0% means no effect); conditions: HCT-116 p53RE-bla, beta-lactamase FRET ratio, 16 h; activation: stronger effect = higher value
Procedure, shortened: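 Agonist-mode quantitative HTS in HCT-116 cells carrying a p53-response-element beta-lactamase reporter; 16 h compound treatment at 37 C, then FRET substrate loading for 2 h at room temperature and fluorescence read.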

[10] = S16 Schwann cell viability assay (CellTiter-Glo assay) (AID 624031); also: potency is read from the fitted curve at half-maximal effect; nearly all actives have a fitted effect of over 70% in size
Procedure, shortened: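 Luminescent ATP read-out (CellTiter-Glo) after 24 h compound exposure of native S16 rat Schwann cells at 37 °C. Signals were normalized between cell-free wells and DMSO-treated cells, set as 0% activity.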

[11] = S16 Schwann cell PMP22 intronic element beta-lactamase assay (AID 624044; calls by dose curve;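 also: 0% = DMSO and -100% = potassium clavulanate positive control; nearly all actives have a fitted effect of over 15% in size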)
Procedure, shortened: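 Beta-lactamase reporter under a PMP22 intronic regulatory element in stable S16 rat Schwann cells; 24 h compound exposure. 460 nm blue signal normalized between DMSO (0%) and potassium clavulanate, with 535 nm FRET tracking viability; curves classed by r2 and response.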

Sequence of Voltage-gated inwardly rectifying potassium channel KCNH2 (Homo sapiens) (Q12809 whole entry, looked up): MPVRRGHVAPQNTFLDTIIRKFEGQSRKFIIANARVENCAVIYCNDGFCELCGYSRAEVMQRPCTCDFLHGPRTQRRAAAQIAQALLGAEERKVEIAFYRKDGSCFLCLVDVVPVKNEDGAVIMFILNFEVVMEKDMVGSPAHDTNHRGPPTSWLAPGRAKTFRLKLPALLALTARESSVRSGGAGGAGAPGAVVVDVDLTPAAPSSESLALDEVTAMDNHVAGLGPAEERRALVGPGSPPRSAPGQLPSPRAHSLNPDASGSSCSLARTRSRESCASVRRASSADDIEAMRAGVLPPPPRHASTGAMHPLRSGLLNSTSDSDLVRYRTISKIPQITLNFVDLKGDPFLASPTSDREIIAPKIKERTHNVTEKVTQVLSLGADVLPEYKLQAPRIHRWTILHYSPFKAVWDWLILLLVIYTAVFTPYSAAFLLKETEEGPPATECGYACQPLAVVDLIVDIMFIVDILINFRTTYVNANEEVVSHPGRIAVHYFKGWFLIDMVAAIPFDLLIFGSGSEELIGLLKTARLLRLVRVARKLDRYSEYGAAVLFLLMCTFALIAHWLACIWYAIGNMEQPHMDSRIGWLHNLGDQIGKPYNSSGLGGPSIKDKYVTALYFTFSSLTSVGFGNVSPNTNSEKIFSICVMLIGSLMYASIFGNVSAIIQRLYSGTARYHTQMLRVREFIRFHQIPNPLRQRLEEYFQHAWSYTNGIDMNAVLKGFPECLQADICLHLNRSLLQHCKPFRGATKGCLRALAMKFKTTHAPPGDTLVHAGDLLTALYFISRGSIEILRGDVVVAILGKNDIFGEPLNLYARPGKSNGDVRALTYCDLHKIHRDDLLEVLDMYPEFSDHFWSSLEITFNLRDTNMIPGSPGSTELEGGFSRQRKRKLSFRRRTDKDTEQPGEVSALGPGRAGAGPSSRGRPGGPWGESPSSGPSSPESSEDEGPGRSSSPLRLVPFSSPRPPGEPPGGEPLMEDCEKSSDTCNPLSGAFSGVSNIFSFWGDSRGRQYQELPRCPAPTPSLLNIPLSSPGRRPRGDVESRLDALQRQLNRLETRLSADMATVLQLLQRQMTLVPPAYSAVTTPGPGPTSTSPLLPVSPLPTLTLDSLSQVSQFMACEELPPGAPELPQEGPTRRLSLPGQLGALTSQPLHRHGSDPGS
Sequence of Luciferin 4-monooxygenase (Photinus pyralis) (P08659 whole entry, looked up): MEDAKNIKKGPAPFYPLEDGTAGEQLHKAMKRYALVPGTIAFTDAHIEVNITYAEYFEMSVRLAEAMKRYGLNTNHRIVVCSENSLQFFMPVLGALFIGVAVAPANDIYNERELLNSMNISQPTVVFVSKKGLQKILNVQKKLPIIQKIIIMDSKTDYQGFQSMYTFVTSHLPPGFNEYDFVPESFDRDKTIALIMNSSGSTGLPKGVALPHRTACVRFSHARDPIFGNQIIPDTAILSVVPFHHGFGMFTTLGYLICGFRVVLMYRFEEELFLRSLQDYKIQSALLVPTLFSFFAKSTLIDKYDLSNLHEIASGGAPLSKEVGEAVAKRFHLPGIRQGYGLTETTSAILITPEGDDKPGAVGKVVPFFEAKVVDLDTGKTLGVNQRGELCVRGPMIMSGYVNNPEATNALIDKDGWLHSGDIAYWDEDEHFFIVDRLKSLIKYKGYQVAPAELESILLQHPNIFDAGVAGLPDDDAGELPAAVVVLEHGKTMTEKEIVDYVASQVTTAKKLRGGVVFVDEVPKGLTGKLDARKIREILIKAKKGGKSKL
Sequence of Thyroid hormone receptor beta (Homo sapiens) (P10828 whole entry, looked up): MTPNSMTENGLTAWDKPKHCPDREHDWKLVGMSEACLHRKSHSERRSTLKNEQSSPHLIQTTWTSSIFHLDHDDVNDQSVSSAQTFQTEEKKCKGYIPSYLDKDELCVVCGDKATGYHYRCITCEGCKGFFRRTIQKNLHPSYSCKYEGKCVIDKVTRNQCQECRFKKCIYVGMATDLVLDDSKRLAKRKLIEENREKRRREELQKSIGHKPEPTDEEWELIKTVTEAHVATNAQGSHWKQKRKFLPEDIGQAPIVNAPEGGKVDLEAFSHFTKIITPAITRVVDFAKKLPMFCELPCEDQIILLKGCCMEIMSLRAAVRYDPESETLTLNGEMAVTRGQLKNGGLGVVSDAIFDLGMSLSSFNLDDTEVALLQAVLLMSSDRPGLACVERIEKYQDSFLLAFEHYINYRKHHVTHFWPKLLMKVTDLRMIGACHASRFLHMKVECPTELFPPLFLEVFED
Sequence of Retinoic acid receptor RXR-alpha (Homo sapiens) (P19793 whole entry, looked up): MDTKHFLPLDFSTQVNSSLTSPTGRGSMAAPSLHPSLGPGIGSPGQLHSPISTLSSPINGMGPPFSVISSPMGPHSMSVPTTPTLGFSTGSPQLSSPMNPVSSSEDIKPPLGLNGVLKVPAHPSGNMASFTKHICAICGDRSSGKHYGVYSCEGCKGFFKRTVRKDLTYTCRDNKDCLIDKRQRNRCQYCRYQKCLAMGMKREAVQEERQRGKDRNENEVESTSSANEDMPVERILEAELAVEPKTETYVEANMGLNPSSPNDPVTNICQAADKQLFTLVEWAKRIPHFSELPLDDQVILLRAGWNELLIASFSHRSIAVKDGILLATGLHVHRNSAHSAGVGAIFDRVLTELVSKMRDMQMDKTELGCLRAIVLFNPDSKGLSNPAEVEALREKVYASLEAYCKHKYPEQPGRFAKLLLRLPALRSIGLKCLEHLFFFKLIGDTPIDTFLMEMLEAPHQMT

## O=[N+]([O-])c1ccc(O)c2ncccc12
[1]
  Potency: inactive
[2]
  Potency: inactive
[3]
  Potency: inactive

## CC(=O)OC/C=C(C)/C=C/C=C(C)/C=C/C1=C(C)CCCC1(C)C
[4]
  outcome: inactive
[5]
  max response: 10.5%
[6]
  max response: 0.429% (inactive)
[7]
  activity change % (negative = inhibition): 1.82% (inactive)
[1]
  Potency: inactive
[2]
  Potency: inactive
[8]
  Potency: 42.2 µM (active) and 54.5 µM (active)
[9]
  activation: -8.23% (inactive) and -2.69% (inactive)

## CC(C)C(C)(C)C(C)(C)C(C)(C)S
[5]
  max response: -12% and -14.7%
[6]
  max response: 11.7% (inactive) and -0.658% (inactive)
[7]
  activity change % (negative = inhibition): 1.2% (inactive) and -6.79% (inactive)
[1]
  Potency: inactive
[2]
  Potency: inactive
[8]
  Potency: inactive
[9]
  activation: 1.86% (inactive) and -1.44% (inactive)

## CN1C(=O)c2ccccc2C1=O
[4]
  outcome: inactive
[7]
  activity change % (negative = inhibition): -4.79% (inactive)
[2]
  Potency: inactive
[8]
  Potency: inactive
[9]
  activation: 8.47% (inactive)

## COC(=O)c1c(Cl)c(Cl)c(C(=O)OC)c(Cl)c1Cl
[4]
  outcome: inactive
[5]
  max response: -11.5%
[6]
  max response: 4.25% (inactive)
[7]
  activity change % (negative = inhibition): 3.31% (inactive)
[2]
  Potency: inactive
[8]
  Potency: 54.5 µM (active)
[9]
  activation: 1.22% (inactive)

## CC(C)(c1ccc(O)cc1)c1ccc(O)cc1
[4]
  outcome: inactive
[5]
  max response: -4.03% and -11.6%
[6]
  max response: -28% (inactive) and 10.2% (inactive)
[9]
  activation: -1.88% (inactive) and -5.31% (inactive) and -3.08% (inactive)

## OCCOCCN1CCN(C(c2ccccc2)c2ccc(Cl)cc2)CC1 (stereo not drawn)
[4]
  outcome: inactive
[5]
  max response: 2.38%
[6]
  max response: -14.3% (inactive)
[7]
  activity change % (negative = inhibition): -10.5% (inactive)
[2]
  Potency: inactive
[8]
  Potency: inactive
[9]
  activation: -1.54% (inactive)

## C[C@]12CCC(=O)C=C1CC[C@@H]1[C@@H]2[C@@H](O)C[C@@]2(C)[C@H]1CC[C@]2(O)C(=O)COC(=O)CCC(=O)O
[1]
  Potency: inactive
[2]
  Potency: inactive

## O=C(NO)c1ccccc1
[4]
  outcome: inactive
[5]
  max response: -10.6%
[6]
  max response: -9.23% (inactive)
[7]
  activity change % (negative = inhibition): -5.82% (inactive)
[1]
  Potency: inactive
[2]
  Potency: inactive
[9]
  activation: 3.57% (inactive)

## CCCCCCCCCCCC[N+](C)(C)Cc1ccccc1
[4]
  outcome: inactive
[7]
  activity change % (negative = inhibition): -19.6% (inactive)
[2]
  Potency: inactive

## CCCCCCCCCCCCCCCC[N+](C)(C)Cc1ccccc1
[1]
  Potency: 22.4 µM (active)
[2]
  Potency: inactive
[10]
  Potency: 16.1 µM (active)
[3]
  Potency: 14.4 µM (active)
[11]
  Potency: inactive
